FadD28 binding – inhibitors of Mycobacterium tuberculosis FadD28 bisubstrate binding. inhibition, % at 12.5 µM. 360,000 compounds, 0.22% hits. FadD28 bisubstrate probe binding, fluorescence polarization; in the data active means inhibition above about 8.5%, passing the limit was not always enough; inconclusive means no clear call, values can overlap the other calls
Yp Topo-I inh – inhibitors of Yersinia pestis topoisomerase I. Y. pestis Topo-I cleavage product accumulation, plate reader. activity, % at 10 µM. 360,000 compounds, 0.064% hits; in the data active means activity above about 50%, passing the limit was not always enough; inconclusive means no clear call, values can overlap the other calls
TcdB GH inh – blocks C. difficile toxin B glycohydrolase activity | P18177 | TcdB glycohydrolase enzymatic assay, plate reader | inhibition, % at 9.99 µM | 350,000 compounds, 0.24% hits; in the data active means inhibition above about 10%
Mtb BioA inh – inhibitors of Mycobacterium tuberculosis BioA enzyme; purified M. tuberculosis BioA enzyme, plate reader; AID 602481; 360,000 compounds, 0.096% hits; inhibition, % at 9.99 µM; in the data active means inhibition above about 40%; inconclusive means no clear call, values can overlap the other calls
Large screens that a line does not name were inactive; ! = a repeat was not active. Most compounds without a hit are left out; they make up all but 0.47% or so of the library.

Cc1ccc(CNC(=O)c2nnn(-c3cccc(C)c3)c2N)cc1	none (no result: TcdB GH inh, Mtb BioA inh)
O=C(COC(=O)COc1ccc2c(c1)CCC2)Nc1ccccc1	none
O=C(Nc1ccc(-c2csnn2)cc1)C1CC1	none (no result: Mtb BioA inh)
Cc1cc(C)nc(SCC(=O)c2ccc(O)c(O)c2)n1	TcdB GH inh 11
Cc1ccc(/C=C/C(=O)C2C(=O)c3ccccc3C2=O)cc1	FadD28 binding 11.0 (no result: Mtb BioA inh)
Cc1cc(NC(=O)CCCN2C(=O)c3cccnc3C2=O)no1	none (no result: TcdB GH inh)
COC(=O)CCC(=O)NC1CC(C)(C)Cc2c1cnn2-c1ccccc1 (configuration not stated)	none
Cc1cc(C)cc(CSc2ccc(S(=O)(=O)N3CCCC3)cn2)c1	none
Cc1ccccc1Nc1n[nH]c(=S)s1	none
CCN=c1scc(-c2ccco2)n1/N=C/c1ccc(OC)c(O)c1	FadD28 binding 9.4
O=C(NNc1ccc(-c2csnn2)cc1)c1cc(Cl)cc(Cl)c1	TcdB GH inh 17.8
CNC(=O)C[C@@H]1CC[C@@H]2[C@H](COc3ccc(NS(=O)(=O)c4ccccc4C)cc3C(=O)N2C)O1	TcdB GH inh 15 (no result: FadD28 binding, Yp Topo-I inh)
O=S(=O)(NCCS(=O)(=O)N1CCN(c2ccc(F)cc2)CC1)c1ccc(F)cc1	none
COc1cc(/C=C(/NC(=O)c2ccccc2)C(=O)Nc2ccc(O)cc2)c([N+](=O)[O-])cc1OC	TcdB GH inh 13 (no result: Mtb BioA inh)
COc1ccc(NC(=O)N(C)C[C@@H]2OCCCC[C@H](C)Oc3ccc(NC(=O)Nc4ccc5c(c4)OCO5)cc3C(=O)N([C@H](C)CO)C[C@@H]2C)cc1	none (no result: FadD28 binding, Yp Topo-I inh)
O=C(Cc1ccc(Cl)cc1)NCCCn1ccnc1	none (no result: TcdB GH inh)
COc1ccccc1C1CC(=O)NC(C)=C1C(=O)OCC1CCCO1 (configuration not stated)	none (no result: TcdB GH inh)
CC(=O)C(Sc1nccc(-c2cccs2)n1)C(C)=O	TcdB GH inh 15
Fc1ccc(SCCc2ccccn2)cc1	Yp Topo-I inh 50.1!
Cc1ccccc1OCC(=O)Nc1ccccc1N1CCCCC1	Yp Topo-I inh 55 (no result: TcdB GH inh)
Cc1ccc2[nH]c(=O)cc(C(=O)OCC(=O)c3ccc(F)cc3)c2c1	none
COCCN1C=C2C(=O)C(C)(OC(=O)CCC(=O)OC)C(=O)C(Br)=C2C=C1c1ccc(OC)cc1 (configuration not stated)	none (no result: TcdB GH inh)
COc1ccc(CCNc2nc(C)c(C(C)=O)s2)cc1OC	Mtb BioA inh 81.3 (no result: TcdB GH inh)
COc1cc2[nH]c(=S)nc(NCCC(C)C)c2cc1OC	TcdB GH inh 10 (no result: Mtb BioA inh)
CS/C(=N\S(=O)(=O)c1ccc(N)cc1)NS(=O)(=O)c1cccs1	FadD28 binding 30 (no result: TcdB GH inh)
COc1ccc(C2CC(=O)Oc3cc(C)cc(C)c32)cc1 (configuration not stated)	none
COc1ccc(N=Nc2ccc(N)nc2N)cc1	none
Oc1ccccc1CNc1cccc2cccnc12	none (no result: Mtb BioA inh)
O=C(CCc1nc2ccccc2[nH]1)N1CCN(C(=O)c2ccco2)CC1	none
Cc1cn2c(N)c(C=C3C=C(Cl)C(=O)C(Cl)=C3)c(=O)nc2s1	FadD28 binding 15 (no result: Mtb BioA inh)
CC(=O)c1ccc(OCCCC(=O)NC2CCCc3ccccc32)cc1 (configuration not stated)	none
COc1ccc(C(=O)Nc2ccc3c(c2)C(=O)N(C)[C@H]2CC[C@@H](CC(=O)NCC4CC4)O[C@H]2CO3)cc1	none (no result: FadD28 binding, Yp Topo-I inh)
COC(=O)c1ccc(CSc2ncnc3c2sc2nc(N4CCOCC4)c4c(c23)CCCC4)o1	none (no result: TcdB GH inh)
COCc1cc(C)nc(SCc2ccc(Br)cc2)c1C#N	Yp Topo-I inh 50.3
COc1ccc(CC(=O)n2[nH]c(=O)ccc2=O)cc1OC	none
CN1\C(=C/C=C/C=C/C=[N+](C)C)C(C)(C)c2ccccc21	Yp Topo-I inh active (no result: Mtb BioA inh)
Cc1c(-c2cc(Br)ccc2O)nc2cc3c(cc2c1C)OCO3	FadD28 binding 29
O=C(c1ccc(F)cc1Cl)N1CCN(CCc2ccccc2)CC1	none
COc1cc(/C=C(/NC(=O)c2ccccc2)C(=O)Nc2ccccc2)c([N+](=O)[O-])cc1OC	none (no result: TcdB GH inh)
COc1ccccc1S(=O)(=O)N[C@@H]1C=C[C@H](CC(=O)N2CCOCC2)O[C@H]1CO	none (no result: FadD28 binding, Yp Topo-I inh)
CCCCC[n+]1cccc2c3ccccc3ccc21	none (no result: Mtb BioA inh)
CCCn1c(SCC(=O)N2CC(=O)Nc3ccccc32)n[nH]c1=O	none
Cc1cccc(/C=C(\C(=O)O)c2ccc(S(=O)(=O)N3CCCC3)s2)c1	none
Cc1cccc(NC(=O)CN2C(=O)S/C(=C\c3ccc(O)c([N+](=O)[O-])c3)C2=O)c1	FadD28 binding 85 (no result: Mtb BioA inh)
O=C(CN1CCN(Cc2ccccc2)CC1)NCc1ccc(Cl)cc1	none
Cc1sc2ncn(CC(=O)NCC3COc4ccccc4O3)c(=O)c2c1S(=O)(=O)N1CCOCC1 (configuration not stated)	none (no result: Mtb BioA inh)
NC(=O)C1(Nc2ccc(-c3ccc(Br)cc3)cc2)CCCC1	TcdB GH inh 11 (no result: Mtb BioA inh)
CCN(CC)c1ccc(/C=C(\C#N)C(=O)c2ccc(Br)cc2)cc1	FadD28 binding 28 (no result: TcdB GH inh, Mtb BioA inh)
Cc1ccc(NC(=O)CN2C(=O)S/C(=C/c3ccc(O)c([N+](=O)[O-])c3)C2=O)cc1C	FadD28 binding 31 (no result: Mtb BioA inh)
O=C1NN(c2ccc(Cl)c(Cl)c2)C(=O)/C1=C/c1ccc(-c2ccccc2C(=O)O)o1	FadD28 binding 12.6
COc1ccc(S(=O)(=O)Nc2ccc3oc(C)c(C(=O)O)c3c2)cc1	TcdB GH inh 15
Cc1ccc(NC(=O)CCl)cc1S(=O)(=O)N1CCCCCC1	none (no result: Mtb BioA inh)
Cc1nn(CCOc2ccccc2)c(=O)n1-c1ccccc1	none (no result: TcdB GH inh)
CN1OC[C@@H]2CN(Cc3cc(Cl)cc(Cl)c3)[C@H](c3cccc(-c4ccc(C#N)cc4)c3)C[C@@H]21	none
Cc1nc(-c2ccccn2)nc(SCC(=O)c2ccc(F)cc2)c1Cl	TcdB GH inh 12 (no result: Mtb BioA inh)
Cc1ccc(C)c2c1cc(C)c1nnc(SCC(=O)NCc3ccc4c(c3)OCO4)n12	TcdB GH inh 10 (no result: Mtb BioA inh)
CNC(=O)C[C@H]1CC[C@@H]2[C@@H](COc3ccc(NC(=O)c4ccc(OC)cc4)cc3C(=O)N2C)O1	TcdB GH inh 12 (no result: FadD28 binding, Yp Topo-I inh)
CN(C)CC#Cc1ccc([C@H]2[C@@H](CO)N(C(=O)C3CCCC3)[C@H]2C#N)cc1	none (no result: FadD28 binding, Yp Topo-I inh)
COc1ccc(C(CNC(=O)c2oc3ccc(OC)cc3c2C)N2CCCC2)cc1 (configuration not stated)	TcdB GH inh 12
CN1C(=O)c2cc(NC(=O)c3cccc(F)c3)ccc2OC[C@H]2O[C@H](CC(=O)NCC3CCCCC3)CC[C@@H]21	TcdB GH inh 11 (no result: FadD28 binding, Yp Topo-I inh)
CC(=O)c1cccc(NC(=S)NC2CCCCCCC2)c1	FadD28 binding 14
COc1ccc(CCNC(=O)C2CCN(S(=O)(=O)c3ccc(Cl)cc3)CC2)cc1OC	none (no result: TcdB GH inh, Mtb BioA inh)
COc1ccc(NC(=O)c2cc3c(-c4ccc(OC)c(OC)c4)nn(C)c3s2)cc1OC	FadD28 binding 26 (no result: TcdB GH inh)
O=C(/C=C/c1ccc(O)cc1)c1ccccc1	TcdB GH inh 15 (no result: Mtb BioA inh)
CCN=c1scc(-c2ccco2)n1/N=C/c1ccc(O)cc1	none (no result: TcdB GH inh)
COc1ccc(C(=O)N2CC(=O)Nc3ccc(F)cc3C2c2ccccc2)cc1 (configuration not stated)	none
CCOC(=O)[C@@H]1[C@H]2COc3ccc(Br)cc3[C@H]2N2C(=O)N(c3ccc(F)cc3)C(=O)[C@]12C	none
COc1ccc2c(/C=N/Nc3ccc(C(=O)O)cc3)c[nH]c2c1	FadD28 binding 13.8

Assay outcomes: PubChem, Broad Institute
